Active and inactive are the calls of the source. Rule for the calls: active = hit-call score of the fitted dose curve at least 0.9, where 1 is the maximum; inactive = score below 0.9.
Experiments:
[1] = read-out: Thrombomodulin, THBD (gene 7056); assay: BSK_CASM3C_Thrombomodulin: BioMAP Diversity Plus: CASM3C Assay for Thrombomodulin Biomarker Activity (AID 2283051); settings: primary human coronary artery smooth muscle cells; actives raise or lower the signal;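 note: thrombomodulin protein level measured by ELISA 24 h after dosing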
[2] = read-out: Tissue Factor, F3 (gene 2152); assay: BSK_CASM3C_TissueFactor: BioMAP Diversity Plus: CASM3C Assay for Tissue Factor Biomarker Activity (AID 2283052); settings: primary human coronary artery smooth muscle cells; actives raise or lower the signal;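 note: cell surface tissue factor protein level read by ELISA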
[3] = read-out: Interferon-gamma inducible Protein 10 (IP10), CXCL10 (gene 3627); assay: BSK_hDFCGF_IP10: BioMAP Diversity Plus: hDFCGF Assay for Interferon-gamma inducible Protein 10 (IP10) Biomarker Activity (AID 2283053); settings: primary human foreskin fibroblasts; actives raise or lower the signal
Outline: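 IP-10 levels, quantified by ELISA, are taken from human foreskin fibroblast cultures 24 h after chemical treatment, with DMSO serving as negative control and baseline for bidirectional analysis.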

[4] = read-out: Urokinase-type plasminogen activator receptor (uPAR), PLAUR (gene 5329); assay: BSK_CASM3C_uPAR: BioMAP Diversity Plus: CASM3C Assay for Urokinase-type plasminogen activator receptor (uPAR) Biomarker Activity (AID 2283054); settings: primary human coronary artery smooth muscle cells; actives raise or lower the signal;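 note: cell-surface uPAR protein level quantified by ELISA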
[5] = read-out: Vascular cell adhesion molecule 1 (VCAM1), VCAM1 (gene 7412); assay: BSK_CASM3C_VCAM1: BioMAP Diversity Plus: CASM3C Assay for Vascular cell adhesion molecule 1 (VCAM1) Biomarker Activity (AID 2283055); settings: primary human coronary artery smooth muscle cells; actives raise or lower the signal;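 note: VCAM-1 protein level quantified by ELISA on the cells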
[6] = read-out: Collagen III, COL3A1 (gene 1281); assay: BSK_hDFCGF_CollagenIII: BioMAP Diversity Plus: hDFCGF Assay for Collagen III Biomarker Activity (AID 2283056); settings: primary human foreskin fibroblasts; actives raise or lower the signal
Outline: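 Human foreskin fibroblast primary cultures sampled 24 h after dosing; Collagen III quantified by ELISA. Signal fitted bidirectionally against DMSO baseline.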

[7] = read-out: Epidermal growth factor receptor (EGFR), EGFR (gene 1956); assay: BSK_hDFCGF_EGFR: BioMAP Diversity Plus: hDFCGF Assay for Epidermal growth factor receptor (EGFR) Biomarker Activity (AID 2283057); settings: primary human foreskin fibroblasts; actives raise or lower the signal
Outline: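 Measured by ELISA: EGFR levels on primary human foreskin fibroblasts 24 h after chemical treatment, analysed relative to DMSO with bidirectional fitting.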

[8] = read-out: Interleukin-8 (IL8), CXCL8 (gene 3576); assay: BSK_hDFCGF_IL8: BioMAP Diversity Plus: hDFCGF Assay for Interleukin-8 (IL8) Biomarker Activity (AID 2283058); settings: primary human foreskin fibroblasts; actives raise or lower the signal
Outline: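 Primary human foreskin fibroblasts (hDFCGF system) dosed with chemical; IL-8 measured by ELISA 24 hours later. Bidirectional curve fitting relative to DMSO baseline; cytotoxicity tracked in parallel cultures by SRB total protein staining.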

[9] = BSK_hDFCGF_Proliferation: Cell Proliferation Assessment in the BioMAP Diversity Plus: hDFCGF Assay (AID 2283059); settings: primary human foreskin fibroblasts;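 note: curves fitted for both rise and fall of signal versus DMSO baseline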
Outline: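 Sub-confluent human foreskin fibroblast cultures receive test chemical […]. Relative cell number is quantified by sulforhodamine B staining (0.1%, after 10% TCA fixation) at 560 nm, with bidirectional fitting referenced to DMSO.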

[10] = read-out: Macrophage colony-stimulating factor (MCSF), CSF1 (gene 1435); assay: BSK_hDFCGF_MCSF: BioMAP Diversity Plus: hDFCGF Assay for Macrophage colony-stimulating factor (MCSF) Biomarker Activity (AID 2283060); settings: primary human foreskin fibroblasts; actives raise or lower the signal
Outline: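 Human foreskin fibroblast primary cultures; M-CSF measured by ELISA 24 hours after chemical dosing. Bidirectional fitting relative to DMSO, with overt cytotoxicity tracked by parallel SRB total-protein staining (0.1% SRB, 10% TCA fixation, 560 nm).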

[11] = read-out: TIMP metallopeptidase inhibitor 1 (TIMP1), TIMP1 (gene 7076); assay: BSK_hDFCGF_TIMP1: BioMAP Diversity Plus: hDFCGF Assay for TIMP metallopeptidase inhibitor 1 (TIMP1) Biomarker Activity (AID 2283062); settings: primary human foreskin fibroblasts; actives raise or lower the signal
Outline: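 Human foreskin fibroblast primary cultures dosed for 24 h; secreted/surface TIMP-1 quantified by ELISA. Bidirectional curve fitting against DMSO baseline; cytotoxicity tracked in parallel cultures by SRB total-protein staining.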

[12] = read-out: Matrix Metallopeptidase 1 (MMP1), MMP1 (gene 4312); assay: BSK_hDFCGF_MMP1: BioMAP Diversity Plus: hDFCGF Assay for Matrix Metallopeptidase 1 (MMP1) Biomarker Activity (AID 2283064); settings: primary human foreskin fibroblasts; actives raise or lower the signal
Outline: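 Primary human foreskin fibroblasts in the hDFCGF system were dosed with test chemical, and MMP1 was measured by ELISA 24 h later. Values come from bidirectional curve fitting against the DMSO baseline.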

[13] = read-out: Vascular cell adhesion molecule 1 (VCAM1), VCAM1 (gene 7412); assay: BSK_hDFCGF_VCAM1: BioMAP Diversity Plus: hDFCGF Assay for Vascular cell adhesion molecule 1 (VCAM1) Biomarker Activity (AID 2283065); settings: primary human foreskin fibroblasts; actives raise or lower the signal;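 for AC50: VCAM-1 protein level quantified by ELISA after 24 h chemical exposure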
Outline: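 Human foreskin fibroblast primary cells dosed with chemical, VCAM-1 measured by ELISA at 24 h. Bidirectional curve fitting relative to DMSO as negative control/baseline.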

[14] = read-out: Plasminogen activator inhibitor-1 (PAI1), SERPINE1 (gene 5054); assay: BSK_hDFCGF_PAI1: BioMAP Diversity Plus: hDFCGF Assay for Plasminogen activator inhibitor-1 (PAI1) Biomarker Activity (AID 2283066); settings: primary human foreskin fibroblasts; actives raise or lower the signal
Outline: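 PAI-1 levels, determined by ELISA, served as the endpoint in human foreskin fibroblast cultures exposed to compound for 24 h, with DMSO as baseline.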

[15] = read-out: Intercellular Adhesion Molecule 1 (ICAM1), ICAM1 (gene 3383); assay: BSK_KF3CT_ICAM1: BioMAP Diversity Plus: KF3CT Assay for Intercellular Adhesion Molecule 1 (ICAM1) Biomarker Activity (AID 2283067); settings: primary human keratinocytes with fibroblasts; actives raise or lower the signal
Outline: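 Human keratinocyte–foreskin fibroblast co-culture was treated for 24 h. Cell-surface ICAM-1 was quantified by ELISA, fitted bidirectionally relative to DMSO. Cytotoxicity was checked in parallel cultures by SRB total-protein staining.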

[16] = read-out: Interferon-gamma inducible Protein 10 (IP10), CXCL10 (gene 3627); assay: BSK_KF3CT_IP10: BioMAP Diversity Plus: KF3CT Assay for Interferon-gamma inducible Protein 10 (IP10) Biomarker Activity (AID 2283068); settings: primary human keratinocytes with fibroblasts; actives raise or lower the signal
Outline: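 ELISA read-out of IP-10 after 24 h chemical dosing of human skin primary co-culture (keratinocytes, foreskin fibroblasts). Gain or loss of signal relative to DMSO, bidirectional curve fit.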

[17] = BSK_KF3CT_SRB: Viability Assessment in the BioMAP Diversity Plus: KF3CT Assay (AID 2283069); settings: primary human keratinocytes with fibroblasts;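 note: total protein by sulforhodamine B staining as a cytotoxicity measure; read 24 h after compound addition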
Outline: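 Human primary keratinocyte plus foreskin fibroblast co-culture exposed to chemicals for 24 h. Total protein measured by 0.1% sulforhodamine B staining after 10% TCA fixation, read at 560 nm; bidirectional fitting versus DMSO baseline.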

[18] = read-out: Interleukin-1 alpha (IL1a), IL1A (gene 3552); assay: BSK_KF3CT_IL1a: BioMAP Diversity Plus: KF3CT Assay for Interleukin-1 alpha (IL1a) Biomarker Activity (AID 2283070); settings: primary human keratinocytes with fibroblasts; actives raise or lower the signal
Outline: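 Human keratinocyte plus foreskin fibroblast primary co-culture, sampled 24 h after chemical dosing. IL-1a measured by ELISA; responses fitted bidirectionally against DMSO baseline (negative control), so gain or loss of signal both count.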

[19] = read-out: Monokine induced gamma interferon (MIG), CXCL9 (gene 4283); assay: BSK_hDFCGF_MIG: BioMAP Diversity Plus: hDFCGF Assay for Monokine induced gamma interferon (MIG) Biomarker Activity (AID 2283063); settings: primary human foreskin fibroblasts; actives raise or lower the signal
Outline: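 MIG/CXCL9 measured by ELISA 24 h after dosing primary human skin fibroblasts. Activity fitted in both directions against DMSO controls. Cytotoxicity was checked in parallel cultures by SRB staining read at 560 nm.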

[20] = BSK_hDFCGF_SRB: Viability Assessment in the BioMAP Diversity Plus: hDFCGF Assay (AID 2283061); settings: primary human foreskin fibroblasts;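 note: cells exposed to compound for 24 h before the read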
Outline: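 Human foreskin fibroblasts in 96-well plates were treated 24 h. Total protein was measured by 0.1% SRB staining after 10% TCA fixation, read at 560 nm. Data were fitted bidirectionally against DMSO.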

Measured: AC50

CC1(C)C(C=C(Cl)Cl)C1C(=O)OC(C#N)c1ccc(F)c(Oc2ccccc2)c1 (configuration not stated)
active: [1] 33.8 µM | [6] 0.189 µM | [7] 3.84 µM | [9] 13.2 µM
not listed: [19] | [20]
inactive: all other assays above

O=S1OCC2C(CO1)C1(Cl)C(Cl)=C(Cl)C2(Cl)C1(Cl)Cl (configuration not stated)
inactive: [2] | [7]
active: [1] 14.3 µM | [3] 29.5 µM | [4] 36.6 µM | [5] 25.8 µM | [6] 22.5 µM | [8] 33.8 µM | [9] 23.2 µM | [10] 24.2 µM | [11] 32 µM | [12] 36.7 µM | [13] 33.5 µM | [15] 31.9 µM | [16] 29.9 µM | [17] 29.5 µM | [18] 29.1 µM

COC(=O)c1ccccc1CS(=O)(=O)NC(=O)Nc1nc(OC)cc(OC)n1
not listed: [19] | [20]
inactive: all other assays above

CCCN(CCOc1c(Cl)cc(Cl)cc1Cl)C(=O)n1ccnc1
active: [1] 3.97 µM | [3] 30.7 µM | [6] 31.1 µM | [9] 21 µM | [10] 23.8 µM | [14] 23.9 µM
not listed: [20]
inactive: all other assays above

COP(=S)(OC)Oc1ccc(SC)c(C)c1
active: [12] 9.5 µM
not listed: [19] | [20]
inactive: all other assays above

CC[C@H](C)[C@H]1O[C@]2(C=C[C@@H]1C)C[C@@H]1C[C@@H](C/C=C(\C)[C@@H](O[C@H]3C[C@H](OC)[C@@H](O[C@H]4C[C@H](OC)[C@@H](O)[C@H](C)O4)[C@H](C)O3)[C@@H](C)/C=C/C=C3\CO[C@@H]4[C@H](O)C(C)=C[C@@H](C(=O)O1)[C@]34O)O2 (tested in a mixture with another compound)
active: [3] 10.7 µM | [4] 12.2 µM | [5] 15 µM | [6] 6.63 µM | [7] 5.21 µM | [8] 9.73 µM | [9] 5.3 µM | [10] 8.11 µM | [11] 9.96 µM | [12] 9.79 µM | [13] 9.78 µM | [14] 6.95 µM | [15] 14.1 µM | [16] 12.5 µM | [17] 14.1 µM | [18] 6.95 µM
inactive: [1] | [2]

O=C1c2ccccc2C(=O)N1SC(Cl)(Cl)Cl
active: [1] 4.99 µM | [3] 20 µM | [4] 33.8 µM | [9] 29.7 µM | [10] 26 µM | [20] 33.1 µM | [16] 26.8 µM
not listed: [5] | [19]
inactive: all other assays above

CNC(=O)CSP(=S)(OC)OC
not listed: [19] | [20]
inactive: all other assays above

CN1CSC(=S)N(C)C1
active: [3] 16 µM | [5] 20 µM | [9] 13.5 µM | [10] 10.6 µM | [13] 9.28 µM | [14] 24.2 µM
not listed: [19] | [20]
inactive: all other assays above

CCOC1Oc2ccc(OS(C)(=O)=O)cc2C1(C)C (configuration not stated)
not listed: [19] | [20]
inactive: all other assays above

COP(=O)(OC)OC=C(Cl)Cl
not listed: [8] | [19] | [20]
inactive: all other assays above

— PubChem BioAssay (EPA / NIEHS)
